Bioassay records (PubChem)
ADAM17 inh = ADAM17 inhibitors, primary screen, biochemical, QFRET. Disintegrin and metalloproteinase domain-containing protein 17 (Homo sapiens), P78536. recombinant ADAM17, EDANS/DABCYL FRET peptide cleavage. inhibition, % at 6.95 µM. hit rate 0.83% among 370,000. AID 720648, 2013;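 active = inhibition above the mean of compounds lying between control limits plus 3 SD, set per campaign, cut at about 8.5% in these data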
proKLK7 act = proKLK7 zymogen activators, primary screen, biochemical, fluorescence intensity | Kallikrein-7 (Homo sapiens), P49862 | purified proKLK7, EDANS-DABCYL substrate fluorescence; 100% is mature enzyme control, 0% vehicle | activation, % at 7 µM | hit rate 0.9% among 370,000 | AID 652039, 2013;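 active = activation above the mean of all tested compounds plus 3 SD, computed per campaign excluding outliers beyond control limits, cut at about 13% in these data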
Target sequence (P49862 whole entry, looked up): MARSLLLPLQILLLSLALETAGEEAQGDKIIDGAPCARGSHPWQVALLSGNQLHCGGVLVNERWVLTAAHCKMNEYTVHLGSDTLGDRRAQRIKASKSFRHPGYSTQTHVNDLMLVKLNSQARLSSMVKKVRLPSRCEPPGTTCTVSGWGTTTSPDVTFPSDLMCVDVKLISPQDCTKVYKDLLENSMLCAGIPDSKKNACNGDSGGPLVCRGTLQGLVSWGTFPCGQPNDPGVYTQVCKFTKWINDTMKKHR
PLC-beta3 inh = human PLC-beta3 inhibitors, primary screen, biochemical, fluorescence | inhibition, % at 12.2 µM | 1-phosphatidylinositol 4,5-bisphosphate phosphodiesterase beta-3 (Homo sapiens), Q01970 | hit rate 0.18% among 370,000 | AID 720704, 2013 | Purified PLC-beta3, fluorogenic substrate; in the data active = inhibition above about 11%
HGIII-sPLA2 inh = human group III sPLA2 inhibitors, primary screen, biochemical, QFRET, BODIPY PC-A2 liposome substrate; Group 3 secretory phospholipase A2 (Homo sapiens), Q9NZ20; QFRET BODIPY PC-A2 liposome hydrolysis, fluorescence; inhibition, % at 12.2 µM; hit rate 0.56% among 370,000;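 active = inhibition above mean plus 3 SD of compounds lying within the high and low control bounds, cut at about 19% in these data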
ADAM10 inh = human ADAM10 inhibitors, primary screen, biochemical, QFRET, HTS. recombinant ADAM10, EDANS/DABCYL FRET peptide cleavage, 3 h. inhibition, % at 7 µM. hit rate 0.62% among 370,000. AID 720582, 2013;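 active = inhibition above a per-campaign cutoff equal to the mean of compounds falling between control-based bounds plus 3 SD, cut at about 20% in these data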
PLC-gamma1 inh = PLC-gamma1 enzyme inhibitors, primary screen, biochemical, fluorescence, purified enzyme; hit rate 0.84% among 370,000; fluorogenic substrate; inhibition, % at 12.2 µM; 1-phosphatidylinositol 4,5-bisphosphate phosphodiesterase gamma-1 (Homo sapiens), P19174; in the data active = inhibition above about 9.5%
sPLA2 confirm = human group III sPLA2 inhibitors, confirmation, biochemical, QFRET, triplicate. hit rate 34% among 2,000. recombinant hGIII-sPLA2, BODIPY PC-A2 QFRET fluorescence. inhibition, % at 12.2 µM. shares compounds with HGIII-sPLA2 inh;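 active = mean inhibition across triplicates above the hit cutoff set in the earlier primary screen, cut at about 19% in these data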
535nm interf = 535nm fluorescence optical interference, confirmation, artefact control for HGIII-sPLA2 inhibitor project, biochemical, QFRET | shares compounds with HGIII-sPLA2 inh | BODIPY FL product fluorescence interference | inhibition, % at 12.2 µM | hit rate 8.5% among 2,000 | AID 743282, 2014;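 active = average inhibition above the solvent-only control mean plus 3 SD, cut at about 6% in these data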
535nm interf DR = 535nm fluorescence optical interference, dose response, artefact control for HGIII-sPLA2 inhibitor project, biochemical, QFRET. shares compounds with HGIII-sPLA2 inh. IC50, µM. 240 tested, under 10 active. BODIPY FL product fluorescence interference, cell-free;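 active = IC50 at or below 10 µM; inactive = IC50 above 10 µM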
Numbers stand for hits; - = inactive; . = not tested or not shown. Sampled rows, rich in hits. Any-hit rate of the full collection: about 3.4%.

SMILES	ADAM17 inh	proKLK7 act	PLC-beta3 inh	HGIII-sPLA2 inh	ADAM10 inh	PLC-gamma1 inh	sPLA2 confirm	535nm interf	others
C[C@@H]1CN([C@@H](C)CO)C(=O)c2cc(Br)cnc2O[C@@H]1CN(C)C(=O)c1ccc(F)cc1	-	-	-	-	-	-	.	.
CCOC(=O)[C@H]1[C@H]2COc3cc(OC)ccc3[C@@H]2N2C(=O)c3cc(C)ccc3NC(=O)[C@@]12C	-	-	-	-	-	-	.	.
CC(C)CN(C(=O)C1CCC1)c1c(N)n(Cc2ccccc2)c(=O)[nH]c1=O	-	-	-	20.0	-	-	-	-
O=C1C(=O)N(Cc2ccc(-c3ccc(Cl)nc3)cc2)c2ccc(OC(F)(F)F)cc21	-	.	-	25	-	-	32	-	535nm interf DR=-
CCOC(=O)C(NC(=O)NCc1ccc(F)cc1)(OCC)C(F)(F)F (centres undefined)	-	-	-	-	-	-	.	.
O=C(/C=C/c1cccs1)NNC(=O)c1ccccc1	-	-	-	20	-	-	-	-
Cc1c(Cl)cccc1N=C1SCCN1C(=O)CN1C(=O)NC2(CCCC2)C1=O	-	-	-	-	-	-	.	.
Cc1cccc(/C=N/NC(=O)c2c(-c3ccccc3)noc2C)c1O	-	-	-	34	-	-	-	-
COc1ccc(C2NCCc3c2[nH]c2ccccc32)cc1CSc1nc2ccccc2s1 (centres undefined)	-	-	-	19.8	-	-	-	-
COC(=O)c1ccc2nc(-c3ccco3)c(Cc3ccccc3OC)n2c1	-	-	-	-	-	-	.	.
COc1cnc(-c2ccccn2)nc1Oc1cccc(C(F)(F)F)c1	-	-	-	21	-	-	-	-
COCc1cc(N2CCN(C(=O)OC(C)(C)C)C[C@@H]2C)ccc1N1CC[C@H](O)C1	-	-	-	-	-	-	.	.
CN(C(=O)CCn1c(=S)oc2ccccc21)c1ccc(F)cc1	-	-	-	-	-	-	.	.
CCCN(C#N)c1nc(NCC)nc(NC(C)C)n1	-	-	-	-	-	-	.	.
O=C(c1cc(-c2cccs2)nc2ccccc12)N1CCN(c2ccccc2O)CC1	-	-	-	-	-	-	.	.
C=CCN=c1scc(-c2ccco2)n1/N=C/c1ccc(O)c(O)c1O	-	-	-	23.9	-	-	37.4	-	535nm interf DR=-
CC1(C(=O)N2CCC(Oc3cccnc3)CC2)CC1	-	-	-	-	-	-	.	.
COc1cc2c(cc1OC)C1(C)N(CC2)C(C(C)=O)=NN1c1ccc(Cl)cc1 (centres undefined)	-	-	-	19.7	-	-	-	-
CCN(CC)C(=O)c1ncn2c1c(=O)[nH]c1ccccc12	-	-	-	19.5	-	-	-	-
NC(=O)CCc1c[nH]c2ccccc12	-	-	-	-	-	-	.	.
CCc1cc2c(=O)[nH]c(COC)nc2s1	-	-	-	19	-	-	-	-
C/C(=N\NC(=O)CNC(=O)C(c1ccccc1)c1ccccc1)c1ccccc1	-	-	-	-	-	-	.	.
CCN(CC(=O)Nc1ccccc1C(F)(F)F)C(=O)CCc1c(C)[nH]c(=O)c(C#N)c1C	-	-	-	-	-	-	.	.
C=CCC1(O)C(=O)N2C(=C1C(=O)OCC)c1ccc3ccccc3c1CC2(C)C (centres undefined)	-	-	-	-	-	-	.	.
Cc1nn(CC(=O)N2CCOCC2)c(=O)c2nn(-c3ccccc3)c(C)c12	-	-	-	-	-	-	.	.
SMILES	ADAM17 inh	proKLK7 act	PLC-beta3 inh	HGIII-sPLA2 inh	ADAM10 inh	PLC-gamma1 inh	sPLA2 confirm	535nm interf	others
N=C(N)SCc1ccc(Cl)c2ccccc12	-	-	-	45	-	-	32	-	535nm interf DR=-
CCCCOCC1CN(CCCC)S(=O)(=O)c2c(cccc2N2CCCC2)O1 (centres undefined)	-	-	-	-	-	-	.	.
O=C(NCc1ccccc1)[C@@H]1CCCN1C(=O)[C@H]1CCCN1C(=O)c1ccccc1C(F)(F)F	-	-	-	-	-	-	.	.
O=C(Nc1ccc(Cl)cc1Cl)NC1CCN(S(=O)(=O)c2ccc(F)cc2)CC1	-	-	-	20.8	-	-	-	-
O=C(CSc1nnnn1-c1ccccc1)NCC1(N2CCOCC2)CCCCC1	-	-	-	-	-	-	.	.
COc1ccc(CNC(=O)CSc2nc3ccc(N)cc3s2)cc1	-	-	-	29	-	-	-	-
N#Cc1ccc(OCC(=O)Nc2ccc(N3CCCC3)cc2)cc1	-	-	-	21.2	-	-	-	-
COc1ccccc1C1=CN(Cc2ccccc2)CCC1=O	-	-	-	-	-	-	.	.
O=C(N/N=C/c1ccc(O)c(O)c1O)/C(=C/c1ccc([N+](=O)[O-])cc1)NC(=O)c1ccccc1	-	-	-	25	-	-	29	6.1
Cn1c(Cc2cccs2)nnc1SCC(=O)Nc1ccc(OCc2ccccc2)cc1	-	-	-	-	-	-	.	.
CC(C)(C)c1ccc(OCCCN2CCC(C(O)(c3ccccc3)c3ccccc3)CC2)cc1	-	-	-	-	-	-	.	.
CC(C)CNC(=O)/C=C/c1cccs1	-	-	-	22	-	-	-	-
COC(=O)N1C[C@H](OCc2cn(-c3ccc(OC)cc3)nn2)[C@H]2C[C@@H]1c1ccccc1O2	-	-	-	-	-	-	.	.
CC1(C)Nc2cccc3cccc(c23)N1	-	-	-	-	-	-	.	.
COC(=O)c1ccc(C(=O)OC)c(NC(=S)N2CCC(C)CC2)c1	-	-	-	22	-	-	-	-
